Only some compounds are listed: those with a hit (about 1.5% of all), similar ones and a draw of the others.
TrxR1 substrate – rat thioredoxin reductase 1 substrate activity | O89049 | purified TrxR1 substrate turnover, NADPH consumption readout | Potency, µM (titrated, usually from 114 µM), for the others: at the highest dose activity change, negative = substrate turnover | hit rate 0.01% among 390,000; note: potency is the fitted concentration of half-maximal effect; nearly all actives have a fitted effect of over 50% in size
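Rat TrxR1, dispensed at 90 nM, was prereduced with 400 uM NADPH (final) for 5 min at ~22 deg C, then incubated with compound 15 min before 400 uM selenite. A first-read NADPH fluorescence drop versus no-compound background flagged substrates.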
Six1-Eya2 inh – Six1/Eya2 interaction inhibition; hit rate 0.56% among 360,000; AlphaScreen GST-Six1/His-Eya2 binding, biochemical; active compounds read low; activity change, % (no concentration beside the values); in the data active = activity change below about -65%; inconclusive = mostly about -30% to -63%
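AlphaScreen with GST-Six1 and His-Eya2 (5X mix: 250 nM and 500 nM), glutathione donor and nickel acceptor beads; buffer 50 mM Tris pH 8.0, 300 mM NaCl, 1 mM TCEP; 1 h at 37 C in the dark.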
GALK inh – galactokinase (human) inhibition; P51570; Purified GALK, Kinase-Glo residual ATP luminescence; Potency, µM (titrated, usually from 57.5 µM), without a hit: at the highest dose activity change, negative = inhibition, actives largely listed as inhibitors; hit rate 0.007% among 270,000; note: potency is the fitted concentration of half-maximal effect
Target sequence (P51570 whole entry, looked up): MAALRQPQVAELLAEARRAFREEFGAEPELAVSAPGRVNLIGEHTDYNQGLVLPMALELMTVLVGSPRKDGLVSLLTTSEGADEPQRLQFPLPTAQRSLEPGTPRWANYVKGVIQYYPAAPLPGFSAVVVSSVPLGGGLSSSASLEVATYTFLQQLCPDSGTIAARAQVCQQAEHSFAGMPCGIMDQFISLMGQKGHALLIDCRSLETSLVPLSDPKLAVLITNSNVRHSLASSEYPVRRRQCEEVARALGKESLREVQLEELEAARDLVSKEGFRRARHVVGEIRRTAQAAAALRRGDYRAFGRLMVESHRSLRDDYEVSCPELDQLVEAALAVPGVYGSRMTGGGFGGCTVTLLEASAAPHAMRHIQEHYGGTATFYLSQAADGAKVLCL
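The enzyme phosphorylates galactose (100 uM) using ATP (35 uM); inhibition is detected as higher residual ATP, quantified by bioluminescence after 1 h reaction at room temperature, pH 8.0.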
CtBP-E1A blk – blocks the CtBP interaction with E1A | AlphaScreen GST-E1A/His-CtBP binding, 1536-well; active compounds read low | activity change, % (concentration not given with the values) | hit rate 0.49% among 340,000 | AID 651724; in the data active = activity change below about -65%; inconclusive = mostly about -30% to -63%
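Protein mix (5X: 125 nM each GST-E1A, His-CtBP) was incubated with pinned compound 2 h at 37 deg C in dark, in 50 mM Tris pH 8.0 buffer with 300 mM NaCl. Glutathione donor and nickel acceptor beads followed; AlphaScreen signal read after 1 h.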
rTrxR1 inhibitor – rat TrxR1 inhibition; O89049; recombinant rTrxR1, NADPH fluorescence consumption, selenite substrate; Potency, µM (highest dose often 114 µM), for inactives: top-dose activity change, negative = inhibition, usual class: inhibitors; hit rate 1% among 390,000; note: potency is the fitted concentration of half-maximal effect; nearly all actives have a fitted effect of over 65% in size
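Rat TrxR1 (90 nM in the dispensed reagent) was pre-reduced with 400 uM NADPH for 5 min at room temperature, then incubated with compound for 15 min. After 400 uM selenite was added, NADPH fluorescence (Ex 340/Em 450 nm) was followed for 8 min.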
Eya2 phos inh – blocks the phosphatase activity of human Eya2; O00167; recombinant Eya2, OMFP fluorescence dephosphorylation (OMFP is methylfluorescein phosphate); Potency, µM (titrated, usually from 76.9 µM), without a hit: top-dose activity, negative = inhibition, most hits filed as inhibitors; hit rate 0.006% among 330,000; note: potency is the fitted concentration of half-maximal effect
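Eya2 (0.2 uM) preincubated 10 min at ambient with compound, then OMFP substrate added at 50 uM; 10 min reaction in 50 mM HEPES pH 7.5, 50 mM NaCl, 5 uM MgCl2, 0.05% BSA, 1 mM DTT. Fluorescence read at Ex 485/Em 525 nm.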
Active calls of the source: *; u = inconclusive; x = no result given; [ ] = dose if it differs, or a comment. Unless noted, calls come from the whole dose curve; as a rule, active = well fitted curve in the direction sought with a large enough effect; inconclusive = small, poorly fitted or top-dose-only effect, or another doubt; inactive = no such curve, though single readings can be large; an effect the other way counts as inactive or inconclusive. % is set by controls: 0 for no effect and ±100 for the full control effect.

SMILES	TrxR1 substrate	Six1-Eya2 inh	GALK inh	CtBP-E1A blk	rTrxR1 inhibitor	Eya2 phos inh
CCOc1ccc(C2c3c(oc4ccccc4c3=O)C(=O)N2CCCN2CCOCC2)cc1OCC (stereo not given)	2%	-4	0%	4	u	2%
COc1ccc(C(=O)CCN2CCN(c3ccc(OC)cc3)CC2)cc1	-5%[57.1 µM]	-20	x	-1	2.8µM*	-8%
CCC(C)[C@@H](N)C(=O)N/N=C/c1cccc2nccnc12 (stereo not given in full)	3%[57.1 µM]	-87*	0%	-71*	0%[57.1 µM]	6%
N#C/C(=C/c1ccc(N2CCCCC2)o1)c1cccc(F)c1	-9%	-11	2%	-10	7.1µM*	16%
CCOc1ccc(CCNCc2c(C(=O)O)n(Cc3ccc(C)cc3)c3cc(OC)ccc23)cc1	3%	x	x	x	15%	x
CCN1C(=O)/C(=C\C(=O)c2cccs2)c2cc(Br)ccc21	-5%	2	-2%	-1	18µM*	8%
CN(C)CCN(Cc1ccccc1)S(=O)(=O)c1ccc(-c2ccc(=O)[nH]n2)s1	11%	-3	-1%	-7	40µM*	0%
CC(C)C1Nc2ccc(C(=O)O)cc2C2C=CCC21 (stereo not given)	10%[57.1 µM]	u	-2%	-11	u	7%
COC/C=C/C1=CC2=CC(=O)C(C)(OC(=O)C3CCCC3)C(=O)C2=CO1 (stereo not given)	10%[57.1 µM]	u	-2%	-9	13µM*	3%
NC(COCc1ccccc1)c1csc(Nc2ncccn2)n1 (stereo not given)	x	-81*	x	-85*	x	x
CCOC(=O)CSc1nnc(C)c(=O)[nH]1	-2%	9	0%	6	-13%	-9%
Cc1ccccc1CN1C(=O)C(O)(CC(=O)c2cccc(Br)c2)c2ccccc21 (stereo not given)	1%	x	x	x	9%	x
Cc1cccc(N=Nc2ccc(O)c3ncccc23)c1	-4%	-84*	0%	-79*	10%	-3%
Oc1ccc(N=Nc2ccccc2-c2nn[nH]n2)c(O)c1	u	-86*	-13%	x	u	-5%
COc1cc(NC(=O)c2cc(=O)[nH]c3ccc(S(=O)(=O)N4CCOCC4)cc23)cc(OC)c1	-7%	-6	x	1	0%	-23%
COc1ccc(-n2ncc3c2ncn2nc(-c4ccc(OC)c(OC)c4)nc32)cc1	6%	x	x	x	15%	x
O=C(c1ccccc1NS(=O)(=O)c1ccc([N+](=O)[O-])cc1[N+](=O)[O-])N1O[C@@H]2C=C[C@H]1C2	0%	-14	x	-2	3.2µM*	-6%
Cc1ccc2oc(=O)c3cc(C(=O)N(Cc4ccccc4)C(C)C)sc3c2c1	5%	x	x	x	38%	x
Cc1ccccc1NC(=O)c1cc2c(-c3ccccc3)nn(-c3ccccc3)c2s1	6%	x	x	x	31%	x
NS(=O)(=O)C#Cc1ccccc1	20%[57.1 µM]	x	x	x	4.7µM*	6%
COc1ccc(C)c2sc(NC(=O)CCS(=O)(=O)c3ccccc3)nc12	2%	-23	-10%	-4	40µM*	4%
CC(C)(C)n1ncc2c(=O)n(Cc3ccccc3-c3ccccc3)cnc21	-2%	x	x	x	11%	x
CCC(=O)Nc1sc2c(c1C(=O)Nc1cccc(C)c1)CCCC2	0%[57.1 µM]	x	x	x	7%[57.1 µM]	x
CCCn1cnc2c(Sc3c([N+](=O)[O-])ncn3C)nc(N)nc21	-4%	-5	x	-1	3.2µM*	x
N#Cc1ccc(C(=O)CN2CCN(c3ccccc3)CC2)cc1	6%	-1	-1%	3	50µM*	15%
Cn1c(=O)c([N+](=O)[O-])c(-n2ccnc2)c2ccccc21	11%[57.1 µM]	-9	-2%	-1	10µM*	16%
Cc1nnsc1C(=O)N/N=C/c1ccccc1	5%[57.1 µM]	7	0%	-2	14%[57.1 µM]	1%
